In PubChem BioAssay AID1508600 (Functional Genomics Laboratory (NCATS/FGL), 2020):
Among all 53,000 sequences or so, about 3,700 (7%) were called active.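 The calls were made as follows: active = gene knockdowns whose robust z-score for IL-1 alpha signal is at least 2 or at most -2, so actives lie on both sides; inactive = the rest.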 The full list was thinned out, with actives kept by preference.

Experiment: Components of the Cytosolic LPS Sensing Pathway: Gene Identification via Genome-wide siRNA Screen;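 also: robust z of the log signal after scaling to non-targeting control siRNA wells of the plate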
Details: RAW264.7 macrophages, IL-1a HTRF, actives lie on both sides, screened at 100 nM (by protocol), cells primed 5 h with Pam3CSK4 first
Summary of the method: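 Knockdown: 100 nM siRNA, 48h, RAW264.7. Stimulation: Pam3CSK4 5 h, then LipidA via TransIT-TKO 24 h. Output: supernatant IL-1a HTRF, negative-control-normalized, log robust z-score; viability by CellTiter-Glo.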

Row | Sequence | z-score
1 | GGCCACGUUUCUCUUCACCTT against Nyx | -1.12 (inactive)
2 | GGAUGCUGACAAAAAUAUCTT against Iars | 0.447 (inactive)
3 | GCCUCCAGUAUCAUAAUUGTT against Antxr2 | 1.26 (inactive)
4 | GGAAAUGUGGUAAUUCCGATT against Cd44 | 0.256 (inactive)
5 | GGCCAGACAUGUUGAAGAATT against Ssna1 | -2.42 (active)
6 | GGAUCUUUGCUACAAAAACTT against Fhl5 | 0.48 (inactive)
7 | GGGCUAUUGCAUCUUUUAATT against Olfr711 | -0.0884 (inactive)
8 | GGACUGGAAGAAUUUUUUGTT against Mrpl47 | 0.293 (inactive)
9 | GGAUAUCAUCAUGUCUUUCTT against Otop1 | 1.29 (inactive)
10 | GGUCAAUUUGGUUUGUGAATT against Cenpa | -0.374 (inactive)
11 | GGUCAUGGAUGUGCACGAUTT against Krt14 | -2.21 (active)
12 | GGACAUCCAUCAGUACAGGTT against Hras | 0.812 (inactive)
13 | GCUUACAAGGCAUGUAUGATT against Rccd1 | 3.46 (active)
14 | CGAAUGUGGCUAUGACCUGTT against Kif6 | 0.555 (inactive)
15 | GCCUCUUCGAACUCACUAUTT against St6galnac3 | -0.807 (inactive)
16 | GGAACUCCAACAGGACUUUTT against Slc26a9 | -0.565 (inactive)
17 | GCAAGGAGUUUAUGUGAGUTT against Olfr170 | 0.297 (inactive)
18 | GGAUCUUAGUAAUAUUGGUTT against Ash2l | -0.72 (inactive)
19 | GGUACUAAAUCAAACAUCCTT against Angpt1 | 0.578 (inactive)
20 | CCUGUGGAUCCAUUUGUUCTT against Tex15 | -2.25 (active)
21 | GCUAGUCAUGCUACGGAAUTT against Aftph | 0.601 (inactive)
22 | GGACAUUGUCACAUCAUUCTT against Slc2a6 | 1.64 (inactive)
23 | CGUGGAAUGAAGAUUGUCCTT against Hsd17b12 | 0.284 (inactive)
24 | CCUCUAGAUAGUGUUAGAGTT against Smarcd1 | -2.19 (active)
25 | GACAGGCGGCCUUCCGAGATT against Hyi | -0.479 (inactive)
26 | CCUCUGAGUGGAACACCUATT against Sfr1 | -3.54 (active)
27 | CCUGUAGGGCUUUUUGAAATT against Mex3a | 0.843 (inactive)
28 | GCCUCACUUUGACUGUCGCTT against Tpgs2 | -0.289 (inactive)
29 | GCUUGCUAGAGUGAUCUCGTT against Adsl | -0.331 (inactive)
30 | GGCCAUCAAGGUCUUUUCUTT against Washc1 | -1.34 (inactive)
